# DT40 TDP1 CPT: growth inhibition of DT40 Tdp1-/-;hTDP1 cells with camptothecin (screen for TDP1 inhibitors). Potency, µM (series often up to 46.2 µM), for the others: at the top dose activity change, negative = growth inhibition, most hits filed as inhibitors. AID 686979. chicken DT40 Tdp1-/-;hTDP1 cells + 20 nM CPT, ATP luminescence, 48 h. 420,000 compounds, 12% hits; further: potency means the concentration at half of the fitted maximal effect; nearly all actives have a fitted effect of over 55% in size
#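 Chicken DT40 Tdp1-/- cells stably complemented with human TDP1 were seeded at 400 cells/well in medium containing 20 nM camptothecin, exposed to pin-transferred compounds, and grown at 37 °C for at least 48 hr. Viability was read as ATP luminescence.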
# ELG1 repair inh: ELG1-dependent DNA repair inhibition. 330,000 compounds, 2.3% hits. HEK293T ELG1-luciferase reporter, luminescence, 16 h; DNA damage induced by 5-fluorouridine. AID 504467. Potency, µM (titrated, usually from 46.1 µM), inactives show at the highest dose activity change, negative = inhibition, actives largely listed as inhibitors; further: potency means the concentration at half of the fitted maximal effect; nearly all actives have a fitted effect of over 55% in size
#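 Quantitative HTS, concentration-response format. 2,000 cells/well co-treated with 5-fluorouridine and compound, 16 hr in 5% CO2 at 37 °C; ONE-Glo luminescence read after 30 min.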
# IL-1B inflam inh: inflammasome signaling inhibition, IL-1 beta readout; THP-1 LPS/ATP IL-1B secretion, AlphaLISA, 16 h; stronger effect = lower value; activity change, % at 57.5 µM; 360,000 compounds, 4.7% hits; AID 743279; in the data active means activity change below about -50%; inconclusive means mostly about -30% to -49%
#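 Secreted IL-1B measured by AlphaLISA bead assay after 16 h compound exposure of THP-1 cells; compounds (final up to 57.5 uM) added 1 h before LPS (250 ng/mL) and ATP (1.25 mM) stimulation; lower signal means less secretion.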
# Giardia kill: kills Giardia lamblia; AID 540267; Giardia lamblia trophozoite viability; activity change, % at 7.66 µM, hits read low; 340,000 compounds, 0.15% hits; in the data active means activity change below about -80%; inconclusive means between about -30% and that limit;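 further: parasites exposed to compound for two days anaerobically before the ATP read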
#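 Viability, read as ATP luminescence: trophozoites at 100 cells/well, compound added, 48 hrs anaerobic at 37 deg C, then 15-30 min room-temperature development before reading.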
# TDP1 cell noCPT: qHTS for Inhibitors of human tyrosyl-DNA phosphodiesterase 1 (TDP1): qHTS in cells in absence of CPT; DT40 Tdp1-/- hTDP1 cells, no CPT, ATP luminescence, 48 h; AID 686978, 2013; 420,000 compounds, 15% hits; Potency, µM (series often up to 46.2 µM), without a hit: at the top dose activity change, negative = growth inhibition, actives largely listed as inhibitors; further: potency means the concentration at half of the fitted maximal effect; nearly all actives have a fitted effect of over 55% in size
#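 Luminescent ATP content (CellTiter-Glo) served as the growth readout. Knockout chicken DT40 cells expressing human TDP1 were exposed to compounds without camptothecin for a minimum 48 hr at 37 °C.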
# TDP1 block: inhibitors of human tyrosyl-DNA phosphodiesterase TDP1. Q9NUW8. recombinant TDP1, AlphaScreen DNA substrate cleavage. Potency, µM (highest dose often 130 µM), without a hit: at the top dose activity change, negative = inhibition, most hits filed as inhibitors. 350,000 compounds, 0.28% hits. AID 485290; further: potency means the concentration at half of the fitted maximal effect; nearly all actives have a fitted effect of over 40% in size
# Target sequence (Q9NUW8 whole entry, looked up): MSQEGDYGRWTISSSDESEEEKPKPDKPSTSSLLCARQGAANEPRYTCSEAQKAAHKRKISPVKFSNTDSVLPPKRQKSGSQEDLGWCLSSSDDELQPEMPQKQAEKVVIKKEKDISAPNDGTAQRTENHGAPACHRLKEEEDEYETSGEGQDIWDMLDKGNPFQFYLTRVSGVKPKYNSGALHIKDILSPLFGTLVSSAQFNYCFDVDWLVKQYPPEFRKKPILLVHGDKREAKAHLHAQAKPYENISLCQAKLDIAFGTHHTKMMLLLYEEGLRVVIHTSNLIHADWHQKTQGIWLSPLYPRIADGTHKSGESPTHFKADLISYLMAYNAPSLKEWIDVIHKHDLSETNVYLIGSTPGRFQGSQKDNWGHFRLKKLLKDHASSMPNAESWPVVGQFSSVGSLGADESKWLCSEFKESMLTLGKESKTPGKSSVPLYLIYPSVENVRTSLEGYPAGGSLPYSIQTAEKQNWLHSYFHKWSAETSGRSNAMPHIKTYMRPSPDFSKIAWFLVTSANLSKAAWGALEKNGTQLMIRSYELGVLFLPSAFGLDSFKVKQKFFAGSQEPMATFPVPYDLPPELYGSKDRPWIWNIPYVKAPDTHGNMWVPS
#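 Tdp1 1 nM final; 15 min RT w/ cpd; substrate 15 nM, 5 min; beads 10 ug/ml, 10 min; AlphaScreen read. Neg ctrl: no enzyme.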
# Active calls of the source: *; u = inconclusive; x = not tested or not shown; [ ] = another dose, or the depositor's remark. Compounds with a hit are over-represented: about 19% of the library has one in this group of screens. Unless noted, the call rests on the fitted dose curve; in most records, active means well fitted curve in the direction sought with a large enough effect; inconclusive means small, poorly fitted or top-dose-only effect, or another doubt; inactive means no such curve, though single readings can be large; an effect the other way counts as inactive or inconclusive. On the % scale 0 is the no-effect control and ±100 the full control effect.
SMILES,DT40 TDP1 CPT,ELG1 repair inh,IL-1B inflam inh,Giardia kill,TDP1 cell noCPT,TDP1 block
Cc1cc(/C=C2/NC(=O)NC2=O)c(C)n1-c1ccc(N2CCOCC2)cc1,u,u,0,-12,u,3%
COc1ccc(NC(=O)CSC2=Nc3ccccc3C3=NC(CC(=O)NCCc4ccccc4)C(=O)N23)cc1 (centres undefined),-17%,x,x,x,-14%,2%
COc1ccc(Cn2c(SCc3ccc(C(=O)NCc4ccccc4F)cc3)nc3cccnc32)cc1,u,x,x,x,u,-1%
CCOC(=O)N1CCN(C(=O)C[C@@H]2C[C@@]3(C(=O)OCC)CCC=C3N(Cc3cccc4ccccc34)C2=O)CC1,u,x,10,x,16µM*,x
Cc1noc(C)c1C(=O)N1CCC[C@@]2(CCN(c3ncccn3)C2)C1,2%,x,x,x,-16%,x
COc1ccc(-n2nc(C(=O)NCC(=O)N3CCN(c4ccccc4F)CC3)c3ccccc3c2=O)cc1,18µM*,u,-8,-4,23µM*,5%
Cc1ccc(C)c(S(=O)(=O)N(C)c2ccc(OC(=O)C3CCN(C(=O)Nc4ccccc4)CC3)cc2)c1,-2%,x,12,13,6%,x
COc1ccc(-c2ccc(C(C)=O)cc2)cc1[C@H]1[C@@H]2C=CCC[C@@]2(C)C(=O)N1Cc1ccccc1,u,21µM*,u,-1,-83%,1%
COc1ccc(C2CC(c3cccs3)=NN2c2nc(-c3ccccc3)cs2)cc1OC (centres undefined),-6%,4%,-4,-8,-9%,-3%
COc1ccc(C2c3[nH]c4ccccc4c3C[C@H]3C(=O)N(c4ccccc4C(=O)N4CCC[C@H]4C(=O)O)C(=O)N23)cc1 (some centres undefined),6%,u,21,-2,0%,x
COCC(=O)N(Cc1nc2sc(C)c(C)c2c(=O)[nH]1)C1CCCCC1,-30%,6%,24,0,2%,4%
COc1ccccc1N(C)S(=O)(=O)c1ccc(C(=O)NCCCN2CCCC2=O)cc1,u,x,-5,x,u,x
C1CN(CC23CC4CC(CC(C4)C2)C3)CCO1,-21%,0%,-1,10,16µM*,4%
O=C(NCc1ccccc1)C(c1ccc(-c2ccccc2)cc1)N1CCN(c2ccccc2F)CC1 (centres undefined),18µM*,x,-8,x,u,x
CS(=O)(=O)c1ccc(C(=O)Nc2ccccc2N2CCOCC2)c(Cl)c1,1%,-15%,-7,7,-15%,-2%
Cc1ccc2c(c1)c(=O)c(C(=O)c1ccncc1)cn2CC(=O)Nc1ccc(C(C)C)cc1,-19%,x,x,x,-18%,8%
CC1CCN(c2nc3ccccc3nc2N2CCC(C)CC2)CC1,x,x,x,x,x,0%
C#CCn1cc(C=C2C(=O)c3ccccc3C2=O)c2ccccc21,23µM*,u,7,-3,21µM*,5%
CCC(=O)N1CCc2cc(Br)cc(S(=O)(=O)N3CCCC(C(=O)Nc4cccc(C)c4C)C3)c21 (centres undefined),u,x,x,x,u,-2%
CCSc1ccc([C@@H]2[C@H]3C(=O)N(CC)C(=O)[C@H]3[C@]3(C(=O)OC)CCCCN23)cc1,u,7%,8,6,23µM*,0%
COC(=O)c1sccc1Oc1c(Cl)cccc1[N+](=O)[O-],13%,-1%,-15,1,-16%,0%
CNC(=O)N(O)C1N(/N=C/c2ccccc2O)C(=S)SC1(C)C (centres undefined),5.2µM*,-3%,22,-11,2.1µM*,8%
O=C(NC1CCCCCC1)C1CCC(CNS(=O)(=O)c2cccc3cccnc23)CC1 (centres undefined),-26%,x,x,x,-18%,x
COc1ccc(C(=O)Nc2ccccc2C(=O)NC(Cc2ccc(O)cc2)C(=O)NNC(=O)c2ccc(C)cc2)cc1 (centres undefined),4%,8.2µM*,-24,5,4%,-1%
Cn1c(=O)c2c(ncn2Cc2cc(-c3ccccc3)no2)n(C)c1=O,u,18µM*,0,-2,26µM*,7%
SMILES,DT40 TDP1 CPT,ELG1 repair inh,IL-1B inflam inh,Giardia kill,TDP1 cell noCPT,TDP1 block
CCOc1cc(N2CCOCC2)c(OCC)cc1NC(=O)c1c(-c2ccccc2Cl)noc1C,10µM*,u,-3,-8,7.3µM*,10%
CCOc1ccc(-c2nc(C(N)=O)c3c(n2)n(-c2ccc4c(c2)OCO4)c(=O)n3CC)cc1,13%,x,x,x,-17%,6%
CN(C)c1ccc(-c2cncnc2-n2ccnc2)cc1,u,x,x,x,-23%,x
CC1CCCCC12NC(=O)N(CC(=O)N1CCN(Cc3ccc(C#N)cc3)CC1)C2=O (centres undefined),16µM*,16%,18,-10,7.3µM*,0%
CCc1ccc(-c2nn(CC(=O)NC3CCCC3)c3c2cnc2ccc(C)cc23)cc1,-19%,x,x,x,-4%,3%
CN(c1ccccc1)S(=O)(=O)c1ccc(Cl)c(C(=O)Nc2ccccc2N2CCOCC2)c1,8.2µM*,u,18,-3,7.3µM*,-2%
CCN1CCCc2cc(CN(CCN3CCOCC3)C(=O)Nc3ccc(C)c(C)c3)ccc21,u,u,u,-3,26µM*,11%
CCCCC(=O)OC1CCC2C3CCc4cc(O)ccc4C3CCC12C (centres undefined),u,x,1,-8,18µM*,x
CCOC(=O)C1(CCCc2ccccc2)CCN(C(=O)c2cnc(C)cn2)CC1,26µM*,16µM*,-14,-4,21µM*,6%
Cc1nc(Sc2ccc(Cl)cc2)c(C#N)c(C)c1[N+](=O)[O-],u,u,x,4,10µM*,10%
COc1ccc(C2CC(=O)c3cnc(NC(=O)c4cccc(OC)c4)nc3C2)cc1 (centres undefined),u,-23%,-3,3,u,4%
Cc1cccc(C)c1OCc1cc(C(=O)N(C)Cc2nc3ccccc3[nH]2)no1,u,-26%,-14,-8,u,5%[56.1 µM]
N#Cc1c(N)n(-c2cccc(Cl)c2)c2nc3ccccc3nc12,-14%,x,x,x,-8%,x
CCCc1nc2c3ccccc3ccn2c1Cc1ccccc1,18µM*,x,29,x,21µM*,x
CC1=C(C(=O)N2CCOCC2)CC(CC(=O)NC2CCCCC2)C(=O)N1Cc1ccc(C(C)(C)C)cc1 (centres undefined),u,x,-13,x,21µM*,x
O=C(N/N=C/C=C/c1ccccc1)c1cc(C2CC2)[nH]n1,7%,10%,-54*,5,-20%,-3%
Cc1c(-c2nsc(NC(=O)c3cccs3)n2)nnn1-c1ccc(F)cc1,u,x,x,x,-28%,-8%
O=C(N/N=C1/C[C@@H](O)[C@@H](O)[C@@H]2[C@@H]3C(=O)N(c4cccc(Oc5ccccc5)c4)C(=O)[C@H]3CC[C@H]12)OCc1ccccc1,x,x,x,x,x,3%[21 µM]
